High-throughput results deposited in PubChem by several laboratories.
A selection: hits, their analogues and other compounds. The true share with any hit is near 3.3%.
PHOSPHO1 inh: PubChem AID 1565; Phosphoethanolamine/phosphocholine phosphatase (Homo sapiens), Q8TCT1; recombinant PHOSPHO1, absorbance phosphatase assay; inhibition, % at 13.3 µM; 290,000 compounds, 1.1% hits; in the data active means inhibition above about 60%
Target sequence (Q8TCT1 whole entry, looked up): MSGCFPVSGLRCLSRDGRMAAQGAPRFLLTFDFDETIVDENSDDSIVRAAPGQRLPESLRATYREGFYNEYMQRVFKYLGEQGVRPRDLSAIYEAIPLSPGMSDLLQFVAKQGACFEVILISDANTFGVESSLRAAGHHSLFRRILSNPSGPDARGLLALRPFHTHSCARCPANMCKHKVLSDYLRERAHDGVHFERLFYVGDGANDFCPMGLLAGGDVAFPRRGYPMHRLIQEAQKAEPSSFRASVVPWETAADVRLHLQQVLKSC
Efflux pump mplx: inhibitors of Candida efflux pumps in yeast, primary screen, S. cerevisiae, Nile Red, multiplex; S. cerevisiae Candida pump triplex; 330,000 compounds, 0.44% hits; inhibition, % at 10 µM; AID 485275, 2010;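 active means plate passing quality check with inhibition over a set limit, or well fluorescence over plate mean plus 4 SD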;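 further: Nile Red retained in pooled yeast measured as flow cytometry median fluorescence; 0% = buffer negative control and 100% = Enniatin B positive control; higher means more Nile Red kept so more efflux inhibition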
H9c2 protect: cardioprotection against H2O2-induced cell death, primary screen, uHTS, H9c2 cells, ATPLite luminescence; H9c2 cardiomyocytes, H2O2 injury protection, 2 h; 360,000 compounds, 0.63% hits; protection from H2O2 cell death, % at 20 µM; AID 588492, 2011;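 active means compounds giving at least 50% protection of heart cells from peroxide-induced death in the single-dose screen, raw or plate-pattern-corrected value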;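 further: 0% = DMSO wells with peroxide and 100% = DMSO wells without peroxide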
Calb FLC: C. albicans growth inhibition with fluconazole, primary screen, CaCi-2 strain, Alamar Blue fluorescence. C. albicans CaCi-2 (fluconazole-resistant clinical isolate) + fluconazole, 48 h. growth inhibition, % (test concentration not listed). 300,000 compounds, 0.57% hits;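 active means growth inhibition above about 58% in most replicates, limit read from the data, passing the limit was not always enough; inconclusive means exactly half the replicates above a set limit; inactive means most replicates below a set limit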;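 further: all wells also contain fluconazole at 8 µg/ml as a sub-toxic cotreatment; 0% = median of DMSO wells and 100% = median of geldanamycin control wells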
Cl transport mod: KCC2 cotransporter modulators, thallium flux, primary screen, cell-based, HEK293 KCC2, FluoZin-2 fluorescence, MLSMR; Solute carrier family 12 member 5 (Homo sapiens), Q9H2X9; B-score of Tl+ flux slope (higher = more flux/activation; lower = inhibition) at 10 µM; 190,000 compounds, 2.2% hits; KCC2 cells, thallium flux FluoZin-2 fluorescence; AID 1456, 2008;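 active means thallium flux slope and its plate-corrected score both differing from the plate sample mean at a set confidence after two filtering rounds, in either direction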;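 further: slope of fluorescence scaled to starting intensity during 10 to 20 s after thallium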
Starred values were filed as active, the others as inactive; ? = inconclusive; . = no result shown.

SMILES	PHOSPHO1 inh	Efflux pump mplx	H9c2 protect	Calb FLC	Cl transport mod
Cn1ncc2c(=S)nc(Cl)[nH]c21	.	.	2	.	.
COc1ccc(Cl)cc1NC(=O)CN(C)C(=O)c1cn(-c2ccccc2)nc1-c1cccnc1	.	0	14	.	.
Cn1c(=Nc2ccc(N3CCOCC3)cc2)ccc2ccccc21	96*	0	10	-8	-0.063
Cc1ccc(NS(=O)(=O)c2c(C(=O)N3CCCCCC3)c(C)n(C)c2C)c(Cl)c1	20	0	3	2	.
O=C(c1ccc(N2CCOCC2)c([N+](=O)[O-])c1)N1CCCCC1	74*	0	3	8	.
O=C1NC2=C(C(=O)CCC2)C(c2cccc([N+](=O)[O-])c2)N1 (centres undefined)	24	.	-6	-7	.
COc1ccc(C(=O)c2sc3nc(-c4ccccc4)ccc3c2N)cc1OC	88*	0	-9	-2	0.59
COc1ccc(C(=O)N/C(=C\c2ccc(Cl)cc2)C(=O)NCc2ccncc2)cc1	.	.	-2	.	.
Cc1ccc(NC(=O)COC(=O)Cc2ccc(Br)cc2)cc1S(=O)(=O)N1CCOCC1	.	0	0	.	.
Cc1c(Cl)cccc1NC(=O)CNC(=O)Cc1n[nH]c(=O)c2ccccc12	.	0	88*	.	.
Cn1cc(C(=O)c2ccc(Cl)cc2Cl)cc1C(=O)N/N=C(\N)COc1ccc(Cl)cc1	48	0	96*	?	.
Cc1ccccc1Nc1nc(N)nc(COC(=O)c2cccn2C)n1	7	0	9	1	-0.02
O=C(NN=Cc1ccc(N2CCOCC2)s1)c1ccc([N+](=O)[O-])cc1	.	0	63*	.	.
CCC1=NN2C(=N)/C(=C\c3ccc(SCc4ccco4)o3)C(=O)N=C2S1	83*	0	1	38	.
Cc1oc(C)c2c(=O)ccc3c(c12)OC(N)=C(C#N)C3c1ccccc1 (centres undefined)	2	0	24	16	-0.93
CCCc1cc2c(cc1NC(=O)c1ccc(C(C)(C)C)cc1)OCO2	-3	0	-5	-4	1.3
COC(=O)C1=C(C(=O)OC)SC2(S1)C(C(=O)OC)=C(C(=O)OC)SC1=C2c2cc(C)ccc2NC1(C)C	98*	0	-16	4	0.31
CC(C)(C)n1nc2c(c1NC(=O)c1ccc(Cl)c([N+](=O)[O-])c1)CS(=O)(=O)C2	22	0	2	0	.
CCN(CC)S(=O)(=O)c1cccc(-c2nnc(SCC(=O)NC)n2N)c1	32	0	7	-9	0
c1ccc(Cc2nnc3sc(-c4ccco4)nn23)cc1	96*	0	17	-2	-0.016
CCOC(=O)c1c(S(=O)(=O)NCC(=O)N2CCN(c3ccccc3)CC2)c(C)n(C)c1C	13	0	0	-6	.
CCOC(=O)c1ccccc1OCc1cc(/C=N/n2cnnc2)ccc1OC	23	0	16	102*	-0.43
COc1ccc(S(=O)(=O)N2CCC(C(=O)NCCC(=O)Nc3nccs3)CC2)cc1	29	1	-5	31	.
Cc1ccc(C(=O)Cn2nnc(-c3cccs3)n2)cc1	19	0	-7	3	-0.079
O=C(Cn1c(=O)[nH]c2ccsc2c1=O)NC1CCCCCC1	11	0	3	-9	-4.7*
SMILES	PHOSPHO1 inh	Efflux pump mplx	H9c2 protect	Calb FLC	Cl transport mod
CCc1ccc(NC(=O)C2CCCN2S(=O)(=O)c2ccc3c(c2)n(C)c(=O)c(=O)n3C)cc1 (centres undefined)	16	0	1	5	-0.45
COC(=O)c1cc(-c2ccccc2)c2c(=O)n(C)c(=O)n(C)c2n1	24	.	.	.	-0.49
CC(=O)N1N=C(c2ccc(Cl)cc2)CC1c1ccc([N+](=O)[O-])cc1 (centres undefined)	14	0	-7	-1	.
Cc1sc2nc(SCC(=O)N(C)C)[nH]c(=O)c2c1C	-14	0	73*	0	-0.59
O=C(COc1cccnc1[N+](=O)[O-])N1CCc2ccccc2C1	61*	0	4	1	0.55
COc1ccc(C2CCCCCN2C(=O)C2CCN(S(=O)(=O)c3cccc(C(C)=O)c3)CC2)cc1 (centres undefined)	.	.	83*	.	.
O=C(Cc1ccccc1[N+](=O)[O-])NCc1ccc(Cl)cc1	5	0	-6	2	1.5
Cc1nc(C(=O)Nc2cc(Cl)ccc2Cl)nn1-c1cc(OC(C)C)c(Cl)cc1Cl	-17	0	-4	1	-0.4
Cc1nc(-c2ccc(O)c(O)c2)cs1	0	0	61*	-16	1.5
Cc1ccccc1-c1ccnc2[nH]n(-c3ccccc3)c(=O)c12	-6	0	-2	79*	.
CCC(Oc1cc(Cl)ccc1Cl)C(=O)N1CCCN(C)CC1 (centres undefined)	17	-1	1	15	.
COc1ccc(CC(=O)Nc2cc(S(=O)(=O)N3CCOCC3)ccc2N2CCCC2)cc1	.	.	-1	.	.
CC1(CCc2ccccc2)NC(=O)N(CC(=O)Nc2c(F)cccc2F)C1=O (centres undefined)	.	0	9	.	.
Cc1ccc(NC(=O)Nc2ccc3c(c2)OCO3)c(OC(F)F)c1	11	0	-10	-27	.
O=[N+]([O-])c1ccc(Sc2n[nH]c(-c3ccccc3)n2)nc1	84*	0	-6	-2	.
CCCN(CCC)S(=O)(=O)c1ccc(Cl)c(OC)c1	32	0	-3	-6	-0.36
COc1cc2ccccc2cc1C(=O)N/N=C/c1ccc2c(c1)OCO2	61*	0	6	32	.
CN(CC(=O)Nc1ccc(F)c(F)c1F)C(=O)Cc1ccc(S(=O)(=O)N2CCOCC2)s1	.	.	3	.	.
O=c1nc(N/N=C/c2ccccn2)cn[nH]1	20	0	55*	106*	0.74
O=C(N/N=C/c1cc([N+](=O)[O-])ccc1O)C1CC1	2	0	30	23	-1
COC(=O)c1ccc(OCC(=O)NC2CCCCCC2)cc1	63*	-3	-3	-17	.
C[C@@H]1CN([C@H](C)CO)C(=O)CCCn2cc(nn2)CO[C@H]1CN(C)C(=O)Nc1ccc(C(C)(C)C)cc1	.	.	2	.	.
Cc1cccc(C(=O)N[C@H](C(=O)NCCc2ccc(S(N)(=O)=O)cc2)C(C)C)c1	28	0	5	-2	.
COc1ccc(-c2cc(C(=O)NNC3=NCCC3)c3c(C)nn(-c4ccccc4)c3n2)cc1	1	0	84*	-7	-0.44
COc1cccc(/C=N/NC(=S)NC2CC3CC2C2C=CCC32)c1O (centres undefined)	12	0	14	13	0.62
SMILES	PHOSPHO1 inh	Efflux pump mplx	H9c2 protect	Calb FLC	Cl transport mod
CC1CN=C(N(C(=S)Nc2ccccc2)c2cccc(C(F)(F)F)c2)S1 (centres undefined)	0	0	-6	4	0
Nc1c2c(nc3ccc(Br)cc13)N(C1CCCCC1)CC2	43	2.4*	.	21	0.082
O=C(NC(=S)NNC(=O)c1ccco1)c1ccc(Br)cc1	-88	0	12	54	.
CCOCCCNCC(=O)Nc1ccc(S(=O)(=O)NC(C)CC)cc1 (centres undefined)	-26	0	7	-11	-1.5
COc1ccc(N=C(C)C2=C(O)CSC2=O)cc1	89*	0	-2	-1	-0.41
COc1ccc(-n2nnnc2CNC(=O)C2CC(=O)N(c3ccc(Cl)cc3)C2)cc1 (centres undefined)	.	0	-1	2	.
